Test results from ChEMBL document CHEMBL2218924, “A broad activity screen in support of a chemogenomic map for kinase signalling research and drug discovery” (Biochem J, 2013).

How the values were obtained:
[1] = molecular target: T1, Aurora kinase C (Homo sapiens) (UniProt Q9UQB9); settings: at 1 µM
T1 sequence (whole entry): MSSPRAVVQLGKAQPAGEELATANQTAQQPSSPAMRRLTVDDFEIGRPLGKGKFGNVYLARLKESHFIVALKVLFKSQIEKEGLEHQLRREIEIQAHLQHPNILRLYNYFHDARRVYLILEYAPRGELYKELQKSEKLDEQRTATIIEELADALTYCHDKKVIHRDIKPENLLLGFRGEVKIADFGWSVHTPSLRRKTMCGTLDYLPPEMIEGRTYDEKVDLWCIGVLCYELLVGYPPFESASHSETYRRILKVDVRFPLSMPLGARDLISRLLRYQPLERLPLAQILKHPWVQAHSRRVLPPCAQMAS

[2] = molecular target: T1, Aurora kinase C (Homo sapiens); settings: at 10 µM
[3] = molecular target: Tyrosine-protein kinase receptor UFO (Homo sapiens) (UniProt P30530); settings: at 1 µM
Chain of Tyrosine-protein kinase receptor UFO (Homo sapiens) (P30530 whole entry): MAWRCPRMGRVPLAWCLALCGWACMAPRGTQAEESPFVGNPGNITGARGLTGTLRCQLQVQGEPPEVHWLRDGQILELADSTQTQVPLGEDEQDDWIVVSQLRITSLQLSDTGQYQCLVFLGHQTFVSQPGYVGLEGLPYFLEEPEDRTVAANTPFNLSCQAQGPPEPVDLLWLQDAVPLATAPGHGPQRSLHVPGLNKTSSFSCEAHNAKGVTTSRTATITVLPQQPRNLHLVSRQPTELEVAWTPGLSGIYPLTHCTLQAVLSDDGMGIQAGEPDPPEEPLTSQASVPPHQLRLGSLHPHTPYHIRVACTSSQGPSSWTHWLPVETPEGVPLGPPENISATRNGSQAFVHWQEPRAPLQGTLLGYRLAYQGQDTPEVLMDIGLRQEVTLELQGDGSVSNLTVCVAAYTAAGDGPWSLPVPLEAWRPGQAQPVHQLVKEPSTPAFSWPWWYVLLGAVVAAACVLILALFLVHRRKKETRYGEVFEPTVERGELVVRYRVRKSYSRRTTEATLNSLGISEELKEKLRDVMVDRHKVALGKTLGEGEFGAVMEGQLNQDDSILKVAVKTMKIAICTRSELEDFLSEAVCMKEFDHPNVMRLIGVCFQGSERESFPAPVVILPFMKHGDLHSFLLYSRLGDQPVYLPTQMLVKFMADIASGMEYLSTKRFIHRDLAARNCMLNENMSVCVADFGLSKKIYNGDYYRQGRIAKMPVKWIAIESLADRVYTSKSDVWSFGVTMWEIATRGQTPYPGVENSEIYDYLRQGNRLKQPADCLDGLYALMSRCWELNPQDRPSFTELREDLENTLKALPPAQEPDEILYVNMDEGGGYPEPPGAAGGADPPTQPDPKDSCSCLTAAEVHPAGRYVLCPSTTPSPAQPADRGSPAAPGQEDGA

[4] = molecular target: Tyrosine-protein kinase receptor UFO (Homo sapiens) (UniProt P30530); settings: at 10 µM
[5] = molecular target: Protein-tyrosine kinase 6 (Homo sapiens) (UniProt Q13882); settings: at 1 µM
Chain of Protein-tyrosine kinase 6 (Homo sapiens) (Q13882 whole entry, looked up): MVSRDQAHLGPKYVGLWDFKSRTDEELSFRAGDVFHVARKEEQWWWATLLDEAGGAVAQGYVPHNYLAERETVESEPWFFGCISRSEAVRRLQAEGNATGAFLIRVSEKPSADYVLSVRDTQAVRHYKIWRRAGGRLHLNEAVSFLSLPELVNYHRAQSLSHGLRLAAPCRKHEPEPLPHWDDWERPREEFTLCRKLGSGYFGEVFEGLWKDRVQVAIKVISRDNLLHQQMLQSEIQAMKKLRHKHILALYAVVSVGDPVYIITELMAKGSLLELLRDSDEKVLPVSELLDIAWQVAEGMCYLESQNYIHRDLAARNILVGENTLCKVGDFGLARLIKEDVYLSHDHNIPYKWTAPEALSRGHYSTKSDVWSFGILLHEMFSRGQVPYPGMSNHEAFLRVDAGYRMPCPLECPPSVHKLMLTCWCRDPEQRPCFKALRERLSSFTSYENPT

[6] = molecular target: Protein-tyrosine kinase 6 (Homo sapiens) (UniProt Q13882); settings: at 10 µM
[7] = molecular target: Tyrosine-protein kinase BTK (Homo sapiens) (UniProt Q06187); settings: at 1 µM
Chain of Tyrosine-protein kinase BTK (Homo sapiens) (Q06187 whole entry): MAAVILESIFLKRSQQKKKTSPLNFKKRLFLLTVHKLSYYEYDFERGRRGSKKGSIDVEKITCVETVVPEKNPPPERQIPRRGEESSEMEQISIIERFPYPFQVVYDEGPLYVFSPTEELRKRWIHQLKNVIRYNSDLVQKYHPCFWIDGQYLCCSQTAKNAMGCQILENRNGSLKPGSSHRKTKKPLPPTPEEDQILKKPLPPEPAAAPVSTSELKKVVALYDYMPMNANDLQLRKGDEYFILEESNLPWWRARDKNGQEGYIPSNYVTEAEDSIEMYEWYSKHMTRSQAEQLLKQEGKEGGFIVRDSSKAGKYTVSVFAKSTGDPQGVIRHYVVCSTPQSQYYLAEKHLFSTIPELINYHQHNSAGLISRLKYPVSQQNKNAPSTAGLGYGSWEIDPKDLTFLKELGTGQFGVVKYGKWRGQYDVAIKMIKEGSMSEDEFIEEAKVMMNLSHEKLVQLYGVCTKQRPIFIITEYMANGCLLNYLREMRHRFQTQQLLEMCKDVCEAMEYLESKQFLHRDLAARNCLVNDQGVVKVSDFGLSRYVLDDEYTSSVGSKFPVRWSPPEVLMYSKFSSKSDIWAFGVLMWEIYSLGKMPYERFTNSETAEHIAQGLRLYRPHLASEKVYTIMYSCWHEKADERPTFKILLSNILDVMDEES

[8] = molecular target: Tyrosine-protein kinase BTK (Homo sapiens) (UniProt Q06187); settings: at 10 µM
[9] = molecular target: Tyrosine-protein kinase Blk (Homo sapiens) (UniProt P51451); settings: at 1 µM
Chain of Tyrosine-protein kinase Blk (Homo sapiens) (P51451 2-505 limits assumed): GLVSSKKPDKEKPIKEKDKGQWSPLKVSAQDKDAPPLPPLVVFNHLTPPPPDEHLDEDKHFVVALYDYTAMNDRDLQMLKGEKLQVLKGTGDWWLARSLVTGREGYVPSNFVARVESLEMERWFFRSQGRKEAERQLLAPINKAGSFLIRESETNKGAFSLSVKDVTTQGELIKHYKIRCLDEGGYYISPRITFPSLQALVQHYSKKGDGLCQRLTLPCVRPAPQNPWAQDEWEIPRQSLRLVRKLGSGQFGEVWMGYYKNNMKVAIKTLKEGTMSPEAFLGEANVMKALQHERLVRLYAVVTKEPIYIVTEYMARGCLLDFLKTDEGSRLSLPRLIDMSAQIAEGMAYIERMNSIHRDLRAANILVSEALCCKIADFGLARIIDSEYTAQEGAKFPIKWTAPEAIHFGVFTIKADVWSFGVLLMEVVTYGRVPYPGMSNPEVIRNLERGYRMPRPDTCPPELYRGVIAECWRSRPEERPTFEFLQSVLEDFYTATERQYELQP

[10] = molecular target: Tyrosine-protein kinase Blk (Homo sapiens) (UniProt P51451); settings: at 10 µM

SMILES	residual activity [1]	residual activity [2]	residual activity [3]	residual activity [4]	residual activity [5]	residual activity [6]	residual activity [7]	residual activity [8]	residual activity [9]	residual activity [10]
O=C(O)/C=C/c1cc(Br)c(Br)c(Br)c1Br	98%	78%	91%	51%	99%	101%	102%	91%	99%	81%
Nc1n[nH]c2nc3ccccc3nc12	72%	30%	94%	96%	–	–	88%	88%	89%	88%
COc1ccc(-c2cnc3c(-c4ccsc4)cnn3c2)cc1	95%	63%	94%	95%	–	–	–	–	–	–
O=C(NC(NC(=S)Nc1ccc(F)c([N+](=O)[O-])c1)C(Cl)(Cl)Cl)C(c1ccccc1)c1ccccc1 (configuration not stated)	94%	91%	–	91%	–	–	87%	89%	–	–
CN(C)S(=O)(=O)c1ccc2c(c1)/C(=C/c1cc3c([nH]1)CCCC3)C(=O)N2	75%	52%	51%	36%	98%	94%	91%	50%	10%	2%
Cn1sc(=O)n(Cc2ccccc2)c1=O	76%	77%	96%	66%	96%	95%	91%	91%	–	–
Nc1ncnc2[nH]nc(Nc3ccc(F)cc3)c12	80%	43%	90%	57%	51%	19%	74%	34%	3%	3%
Cn1c2ccccc2c2c3c(c4c5ccccc5n(CCC#N)c4c21)CNC3=O	47%	35%	53%	32%	–	–	10%	9%	–	–
O=C(c1cc2cc(O)ccc2[nH]1)c1cc2cc(O)ccc2[nH]1	61%	24%	50%	15%	–	–	78%	34%	6%	1%
N#Cc1c(NC(=O)c2cccc3ccccc23)sc2c1CCCC2	98%	97%	96%	79%	–	–	–	–	–	97%
NC(=O)c1ccc(-c2nc(-c3ccc4c(c3)OCCO4)c(-c3ccccn3)[nH]2)cc1	84%	90%	77%	85%	–	–	–	–	88%	85%
COc1cc2nccc(Oc3ccc(NC(=S)NC(=O)c4ccccc4C)cc3)c2cc1OC	13%	1%	11%	8%	22%	11%	17%	2%	0%	0%
COc1cc2nccc(Oc3ccc(NC(=O)Nc4cc(C)on4)c(Cl)c3)c2cc1OC	32%	7%	12%	10%	2%	-1%	50%	10%	2%	0%
CCN(CC)CCNC(=O)c1c(C)[nH]c(/C=C2\C(=O)Nc3ccc(Cl)cc32)c1C	38%	5%	9%	1%	65%	11%	–	–	1%	0%
CC(C)N(CCC(=O)c1ccc2ccccc2c1)Cc1ccccc1	76%	61%	69%	74%	–	–	–	–	–	–
O=C1NC(=O)C(c2cn(CCCO)c3ncccc23)=C1c1cnccn1	97%	88%	61%	59%	–	–	–	–	78%	69%
O=C1NC(=O)c2c1c1c3ccccc3[nH]c1n1cncc21	37%	12%	86%	71%	81%	53%	70%	34%	57%	8%
Nc1nc(Nc2ccc(S(N)(=O)=O)cc2)nn1C(=O)c1c(F)cccc1F	6%	1%	56%	13%	106%	74%	–	–	74%	9%
CC(C)(C)n1nc(Cc2cccc3ccccc23)c2c(N)ncnc21	94%	71%	80%	72%	5%	-1%	24%	3%	77%	13%
NC(=O)Nc1sc(-c2ccc(F)cc2)cc1C(N)=O	9%	3%	77%	24%	77%	26%	38%	1%	39%	4%
O=C(CCCc1ccc(-c2ccccc2F)cc1)Nc1ccc(O)cc1	97%	92%	105%	100%	104%	96%	106%	95%	–	–
CC(C)c1nn(-c2c(Cl)cccc2Cl)c2nc(Cc3ccc(OCCO)cc3)[nH]c(=O)c12	85%	90%	90%	87%	–	–	87%	97%	92%	76%

SMILES	residual activity [1]	residual activity [2]	residual activity [3]	residual activity [4]	residual activity [5]	residual activity [6]	residual activity [7]	residual activity [8]	residual activity [9]	residual activity [10]
O=C(c1ccccc1)c1ccc(N2CCOCC2)cc1O	64%	78%	86%	72%	–	–	–	116%	95%	81%
CCCC(=O)Oc1ccc2[nH]c(C(=O)c3cc4ccccc4[nH]3)cc2c1	104%	84%	81%	80%	101%	107%	94%	–	70%	64%
COc1cc2ncnc(Nc3cccc(Cl)c3)c2cc1OC	100%	45%	102%	51%	33%	3%	–	–	43%	5%
CCCCc1c(-c2ccc(O)cc2)[nH]c2nccnc12	50%	49%	92%	75%	31%	29%	33%	10%	73%	50%
CC(C)[C@H](CO)Nc1nc(Nc2cc(N)cc(Cl)c2)c2ncn(C(C)C)c2n1	91%	52%	80%	20%	96%	83%	48%	5%	–	–
O=c1cc(N2CCOCC2)oc2c1ccc1ccccc12	102%	87%	82%	78%	110%	105%	94%	86%	–	90%
CCCCc1c(-c2ccc(OC)cc2)[nH]c2nccnc12	59%	54%	77%	–	37%	46%	35%	4%	73%	72%
Nc1ncnc2c1c(-c1ccc(Oc3ccccc3)cc1)cn2C1CCCC1	87%	54%	58%	21%	0%	-1%	1%	1%	0%	0%
CC(C)(C)c1nc2c3ccc(F)cc3c3c(=O)[nH]ccc3c2[nH]1	11%	7%	40%	59%	–	–	71%	59%	–	–
O=C1Nc2ccc(Cl)cc2/C1=C/c1cc(Cl)c(O)c(Cl)c1	96%	65%	71%	46%	84%	65%	95%	70%	96%	50%
Oc1cccc(-c2nc(N3CCOCC3)c3oc4ncccc4c3n2)c1	–	–	–	86%	–	–	–	–	–	–
Cc1cc(C)c(/C=C2\C(=O)Nc3ccccc32)[nH]1	–	–	31%	21%	103%	104%	–	–	65%	32%
COc1cc2c(cc1OC)-c1n[nH]c(Nc3cccc(F)c3)c1C2	–	–	71%	50%	78%	25%	22%	4%	14%	2%
N#C/C(=C\c1ccc(O)c(O)c1)C(=O)NCc1ccccc1	–	–	–	77%	–	–	–	–	104%	–
N#C/C(=C1/Nc2ccccc2S1)c1ccnc(NCCc2cccnc2)n1	–	–	–	–	60%	37%	96%	43%	–	–
COc1ccc(CNC(=O)Nc2ncc([N+](=O)[O-])s2)cc1	75%	78%	–	–	24%	17%	42%	35%	–	–
COc1ccc2c(c1)c(C1=C(c3c[nH]c4ccccc34)C(=O)NC1=O)cn2CCCN(C)C	–	59%	–	40%	98%	82%	–	–	57%	7%
Nc1nccc(-c2c(-c3ccc(F)cc3)ncn2C2CCNCC2)n1	–	78%	–	–	–	30%	–	–	–	–
CCOc1nc(NC(=O)Cc2cc(OC)ccc2OC)cc(N)c1C#N	78%	–	–	–	60%	50%	81%	78%	–	–
O=C(Nc1nc2ccccc2n1CCN1CCOCC1)c1cccc([N+](=O)[O-])c1	–	–	75%	78%	–	–	100%	109%	111%	100%
NC(=O)c1cccc(-c2cc(Nc3ccc(OC(F)(F)F)cc3)ncn2)c1	–	–	89%	76%	–	–	96%	92%	82%	57%
O=C(Nc1ccc(Cl)cc1)c1ccccc1NCc1ccncc1	–	70%	–	–	21%	1%	–	–	–	–

SMILES	residual activity [1]	residual activity [2]	residual activity [3]	residual activity [4]	residual activity [5]	residual activity [6]	residual activity [7]	residual activity [8]	residual activity [9]	residual activity [10]
O=S(=O)(NCCNC/C=C/c1ccc(Br)cc1)c1cccc2cnccc12	80%	22%	–	–	–	–	–	–	–	76%
COc1ccc(COc2ccc(Cc3cnc(N)nc3N)cc2OC)cc1	–	–	80%	74%	–	–	–	–	–	98%
NCCNc1ncc(C(N)=O)c(Nc2cccc(C(F)(F)F)c2)n1	–	–	74%	58%	74%	14%	–	–	79%	12%
CCOC(=O)c1c(C)[nH]c(/C=C2\C(=O)Nc3ccccc32)c1C	–	–	84%	81%	–	–	–	–	89%	57%
Nc1ncnc2c1cnn2-c1ccccc1	97%	53%	–	–	98%	96%	94%	99%	–	88%
O=C1Cc2c([nH]c3ccc(Br)cc23)-c2ccccc2N1	76%	71%	–	–	95%	72%	–	–	–	–
O=C1NC(=O)C(c2c[nH]c3ccccc23)=C1c1c[nH]c2ccccc12	114%	–	–	56%	–	–	100%	67%	–	23%
O=C1NC(=O)C(c2cn(CCCn3ccnc3)c3ccccc23)=C1Nc1ccccc1	–	67%	–	66%	–	–	–	–	–	33%
O=S(=O)(c1cccc2cnccc12)N1CCCNCC1	–	59%	–	–	–	–	–	–	–	–
O=c1cc(N2CCNCC2)oc2c(-c3ccccc3)cccc12	–	–	80%	76%	–	99%	–	–	–	71%
O=C1Cc2c([nH]c3ccc([N+](=O)[O-])cc23)-c2ccccc2N1	–	–	–	–	111%	107%	–	–	29%	33%
CN([C@@H](Cc1ccc(OS(=O)(=O)c2cccc3cnccc23)cc1)C(=O)N1CCN(c2ccccc2)CC1)S(=O)(=O)c1cccc2cnccc12	–	–	–	–	–	–	100%	86%	98%	81%
O=C1Nc2ccccc2/C1=C\c1c(Cl)[nH]c2ccccc12	–	–	–	58%	–	54%	–	80%	–	–
O=c1c(-c2ccc(F)cc2)c(-c2ccncc2)[nH]n1-c1ccc(Cl)cc1	–	–	–	–	59%	7%	–	–	101%	74%
Fc1ccc(-c2nc3n(c2-c2ccncc2)CCS3)cc1	98%	95%	–	–	–	–	100%	98%	–	–
c1ccc(-c2cnc(Nc3ccc(OCCN4CCCC4)cc3)s2)cc1	110%	47%	–	–	–	34%	–	–	75%	6%
COc1ccc(Cl)cc1NC(=O)Nc1cc(C)nc2ccccc12	–	–	98%	88%	–	–	–	–	–	78%
CCN1/C(=C/C(C)=O)Sc2ccc(OC)cc21	–	–	77%	75%	–	–	–	–	–	–
CSc1nc(-c2ccc(F)cc2)c(-c2ccnc(NC(C)c3ccccc3)c2)[nH]1 (configuration not stated)	–	–	101%	85%	–	89%	90%	91%	98%	63%
O=C1C(Cl)=C(N2C(=O)CCC2=O)C(=O)c2ccccc21	67%	62%	–	80%	–	–	91%	95%	–	95%
O=c1cc(N2CCOCC2)oc2c(-c3ccccc3)cccc12	–	–	–	–	101%	101%	–	–	–	–
